Screens from PubChem BioAssay.
aSyn 5UTR act: Activators via SNCA 5'UTR binding, MLPCN | 300,000 tested, 7.1% active | alpha-synuclein 5'UTR reporter, activators screen | activity score, % (tested at 7.5 µM), hits read low; in the data active = activity score below about -60%
Numbers stand for hits; - = inactive. Not all results are given here.

SMILES	aSyn 5UTR act
Cc1ccc(NC(=O)Nc2cccc([N+](=O)[O-])c2)nc1	-112.8
Cc1ccc(N=Nc2ccc(O)c3ncccc23)cc1C	-
Cn1c(=O)c2c(nc(NCC3CCCC(CN)C3)n2Cc2ccc(Cl)cc2Cl)n(C)c1=O (stereo not given)	-83.7
O=C(N/N=C/C(Br)=C/c1ccccc1)c1ccccc1[N+](=O)[O-]	-75.9
CCN(CC)CCn1c2ccccc2c2nc3ccccc3nc21	-213
CC(C)OC(=O)Cn1nnc2c(cnn2-c2ccccc2)c1=O	-98
CCOC(=O)c1c(C)c(C(=O)O)n(C)c1C	-
N#C/C(C(N)=O)=C1/CCc2ccccc2N1	-63
CCOC(=O)Nc1ccc(NC(=O)c2ccccc2F)cc1	-149.1
Cc1cc(C(=O)NCCC2=CCCCC2)ccc1[N+](=O)[O-]	-121
Cc1ccc(NC(=S)NC(=O)C2CC2)c(C)c1	-119.3
Cc1ccc(-c2cc(C(=O)Nc3ccc4c(c3)OCCO4)c3ccccc3n2)cc1	-74.3
O=C(Nc1ccc(N2CCOCC2)c(Cl)c1)c1ccc(F)cc1	-140.0
CCCCNC(=O)CCC(=O)Nc1ccc2nc(N3CCOCC3)cc(C)c2c1	-86.5
S=C(NCCc1ccccc1)NCCc1ccccc1	-214.8
Cc1ccc(NC(=O)c2ccc(F)cc2)nc1	-107.5
CCOC(=O)C(=CNc1ccc(C(F)(F)F)cc1Cl)C(=O)OCC	-97
CCOC(=O)c1cn2nc(Oc3ccccc3)ccc2n1	-148.8
O=C(Nc1cccnc1)c1cc(-c2cc(Cl)ccc2O)n[nH]1	-219.1
O=C(c1cc(COc2c(F)cccc2F)on1)N1CCC(c2ccccc2F)C1 (stereo not given)	-125.3
O=C(N/N=C/C(Cl)=C/c1ccccc1)c1ccccc1F	-192
COc1ccccc1OC(=O)Nc1ccc(Cl)cc1	-83
CC1CCN(Cc2c(C(=O)N/N=C/c3cc(Br)ccc3O)nnn2-c2nonc2N)CC1	-
C=CCOc1ccc(NC(=O)C(=O)NCCCn2ccnc2)cc1	-
CN(C)S(=O)(=O)c1ccc(C(=O)Nc2ccc3ncccc3c2)cc1	-86
SMILES	aSyn 5UTR act
CCOC(=O)c1c(NC(=O)c2cc(C)oc2C)sc(C(=O)Nc2ccc(Cl)cc2)c1C	-101.9
COc1ccc(NC(=O)c2ccc(-c3ccccc3Cl)o2)cc1	-156.2
C/C(=N\N=C\c1ccccc1F)c1nnn(-c2nonc2N)c1C	-79.2
O=C(Nc1ccc2[nH]c(=S)sc2c1)c1ccccc1	-138
Cc1ccc(NC(=O)c2ccc3ccccc3n2)nc1	-163
Cc1ccc(C(=O)Nc2nccs2)cc1	-124
O=C(COc1ccc2ccc(=O)oc2c1)Nc1nccs1	-84.7
c1ccc(/N=C2\N=C(Nc3ccccn3)c3ccccc32)nc1	-
CCN(CC)c1ccc(C2=NNC(=O)CC2C)cc1[N+](=O)[O-] (stereo not given)	-
N/C(=N\OC(=O)C1CCCCC1)c1cccc(Br)c1	-170
O=[N+]([O-])c1nn(-c2ccc3c(c2)OCCO3)n(O)c1=NCc1ccccc1Cl	-95.2
Oc1ccc(-c2nccc(-c3ccccn3)n2)cc1	-188.3
CCOc1ccc2nc(NC(=O)Cn3[nH]c(=O)c4ccccc4c3=O)sc2c1	-104.6
Cc1ccc(NC(=S)Nc2ccccn2)c(C)c1	-146.9
CC(CNC(=O)c1ccc(OC2CCN(Cc3ccccn3)CC2)cc1)c1ccccc1 (stereo not given)	-97
COc1ccc(-c2cn3c(C)c(C(=O)NC(C)C)sc3n2)cc1	-77.8
C=CCn1cccc(C(=O)Nc2ccc(C)cc2)c1=O	-133
COc1cc(/C=C/C(=O)c2ccc(O)cc2)ccc1OCC#N	-134
O=C(c1ccc(Cl)cc1)c1cc([N+](=O)[O-])ccc1N1CCOCC1	-
c1ccc(Nc2ncnc3c2oc2ccccc23)cc1	-139.1
CCCc1nn(C)c(C(=O)Nc2ccc(Cl)cc2)c1Cl	-79.2
CC(=O)c1ccc(NC(=O)c2ccc(C)c(Br)c2)cc1	-125
Cc1ccc2c(c1)sc1nc(=O)n(-c3cccc(Cl)c3)c(=O)n12	-209
CC1CCC(NC(=O)c2ccc3nc[nH]c3c2)CC1 (stereo not given)	-81.1
Cc1ccc(/C=N/NC(=O)c2ccc(Br)o2)s1	-111
SMILES	aSyn 5UTR act
c1ccc(-c2cc3c(ccc4nonc43)nn2)cc1	-96.4
O=C(/C=C/c1ccc(F)cc1)NCc1cccs1	-111.9
CCOC(=O)N1CCN(c2ccc(C(=O)c3ccccc3)cc2F)CC1	-98.8
Cc1cnc(C(=O)Nc2ccc(N3CCCCC3)cc2)cn1	-135
CN1/C(=C\C=C2/C(=O)Oc3ccccc3C2=O)C(C)(C)c2ccccc21	-123
C=C(C)CSc1nncn1/N=C/c1ccc(OC)cc1	-187.0
